Source: PubChem BioAssay (National Center for Advancing Translational Sciences (NCATS))
ELG1 repair inh: ELG1-dependent DNA repair inhibition; AID 504467; actives 2.3% (n = 330,000); HEK293T ELG1-luciferase reporter, luminescence, 16 h; DNA damage induced by 5-fluorouridine; Potency, µM (top dose mostly 46.1 µM), for inactives: at the highest dose activity change, negative = inhibition, usual class: inhibitors; also: % is scaled to controls: 0 for no effect and ±100 for the full control effect; nearly all actives have a fitted effect of over 55% in size
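Luminescence from the luciferase reporter, measured 30 min after ONE-Glo reagent at room temperature, was the read-out. Beforehand, 2,000 cells per well were exposed for 16 hr at 37 °C to 5-fluorouridine together with compound or vehicle.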
SW480 rereplic: inducers of DNA re-replication in SW480 colon cancer cells; AID 624297; SW480 DNA re-replication, Hoechst DNA content imaging, 48 h; actives 1.8% (n = 340,000); Potency, µM (titrated, usually from 46.1 µM), for inactives: top-dose re-replication activation, most hits filed as activators; also: % of control where 0% means no effect; nearly all actives have a fitted effect of over 55% in size
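Image-based DNA-content assay: after two days of treatment, nuclei were labelled with the DNA dye Hoechst and imaged, and hits were compounds raising the count of nuclei showing high fluorescence intensity.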
KB-V1 cytotox: KB-V1 MDR subline cytotoxicity; KB-V1 MDR cells viability, CellTiter-Glo, 72 h; Potency, µM (highest dose often 46.1 µM), usual class: cytotoxic; actives 3.4% (n = 400,000); AID 1347076; also: % is scaled to controls: 0 for no effect and ±100 for the full control effect; nearly all actives have a fitted effect of over 60% in size
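Following 72 h at 37 degrees C with compound, KB-V1 cell viability was read by CellTiter-Glo luminescence, medium being phenol-red-free DMEM plus 10% FBS; concentration-response parameters came from normalized, curve-fitted qHTS data.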
MCF10A rerep: induces DNA re-replication in MCF 10a normal breast cells; MCF 10A DNA re-replication, Hoechst nuclear intensity, 48 h; actives 2.9% (n = 350,000); Potency, µM (doses to about 46.1 µM), for the others: at the highest dose activity, positive = re-replication, usual class: activators; also: % of control where 0% means no effect; nearly all actives have a fitted effect of over 50% in size
KB-3-1 tox: KB-3-1 parental cell cytotoxicity; KB-3-1 viability, CellTiter-Glo ATP luminescence, 72 h; actives 1.4% (n = 400,000); Potency, µM (highest dose often 46.1 µM), usual class: cytotoxic; AID 1347075; also: % is scaled to controls: 0 for no effect and ±100 for the full control effect; nearly all actives have a fitted effect of over 60% in size
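Using CellTiter-Glo luminescence, growth of non-resistant KB-3-1 adenocarcinoma cells is assessed 72 h after pin-tool compound addition at 37 °C. Normalized responses across the concentration series yield fitted curves.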
Numbers without * were called inactive. Hits are enriched below; roughly 8.2% of the tested compounds scored in any of these assays. Calls follow the shape of the dose curve; as a rule, active = well fitted curve in the direction sought with a large enough effect; inconclusive = small, poorly fitted or top-dose-only effect, or another doubt; inactive = no such curve, though single readings can be large; an effect the other way counts as inactive or inconclusive. Potency is read from the fitted curve at half-maximal effect.

`CC(=O)N1CCC2(CC1)CC(=O)c1cc(OCC(=O)NCc3ccc(C)cc3)ccc1O2` gave ELG1 repair inh inconclusive, SW480 rereplic 0.6%, KB-V1 cytotox 18.4µM*, MCF10A rerep 17.1% and KB-3-1 tox inactive.
For CCCCCCN1CCN(C2CN(Cc3ccccc3)S(=O)(=O)C2)CC1 (centres undefined) the results were KB-V1 cytotox inactive and KB-3-1 tox inactive.
For Cc1ccc(-c2nnc(OCc3nc4ccccc4n3C)c3ccccc23)cc1 the results were SW480 rereplic -2.9%, KB-V1 cytotox inactive, MCF10A rerep -1.3% and KB-3-1 tox inactive.
`Cn1c(=O)c2c(nc(Br)n2CCc2ccccc2)n(C)c1=O` gave ELG1 repair inh inconclusive, SW480 rereplic -7.6%, KB-V1 cytotox 16.4µM*, MCF10A rerep 12.1% and KB-3-1 tox inactive.
`CCCn1c(=O)sc2cc(NC(=O)COc3ccc(Cl)cc3)ccc21` gave KB-V1 cytotox inactive and KB-3-1 tox inactive.
For Cc1cc(N2CCN(c3cccc(C(F)(F)F)c3)CC2)n2ncnc2n1 the results were ELG1 repair inh -1.9%, SW480 rereplic -2.8%, KB-V1 cytotox inactive, MCF10A rerep -2.9% and KB-3-1 tox inconclusive.
`O=C(C(=O)c1cc(Br)ccc1O)c1cc(Br)ccc1O` gave SW480 rereplic inconclusive, KB-V1 cytotox inconclusive, MCF10A rerep 2.59µM* and KB-3-1 tox 23.1µM*.
`COc1ccc2nc3oc(C(=O)NCc4ccccc4OC)cc3cc2c1` gave KB-V1 cytotox inactive and KB-3-1 tox inactive.
Screening S=C(NCC1CCCO1)N1CCN(c2ccccc2)CC1 (centres undefined) returned ELG1 repair inh inconclusive, SW480 rereplic -3.2%, KB-V1 cytotox inactive, MCF10A rerep -2.6% and KB-3-1 tox inactive.
O=C(COc1ccccc1F)Nc1ccc2nc(SCc3ccccc3)sc2c1 was read as KB-V1 cytotox inactive and KB-3-1 tox inactive.
`CN(c1ccc(C(=O)NC2CCCCC2)cc1)S(=O)(=O)c1ccccc1` gave SW480 rereplic 0.0%, KB-V1 cytotox inconclusive, MCF10A rerep inconclusive and KB-3-1 tox inactive.
COc1cc2c(c(OC)c1OC)-c1ccc(NC(=O)c3ccccc3)c(=O)cc1[C@@H](NC(C)=O)CC2 was read as ELG1 repair inh inconclusive, SW480 rereplic 2.5%, KB-V1 cytotox inactive, MCF10A rerep -39.8% and KB-3-1 tox inactive.
`N=C1C(c2nc3ccccc3[nH]2)=C(O)CN1c1ccccc1` gave ELG1 repair inh inconclusive, SW480 rereplic inconclusive, KB-V1 cytotox inconclusive, MCF10A rerep inconclusive and KB-3-1 tox 23.1µM*.
CCSc1cc(C)nc2c(-c3ccc(Cl)cc3)c(C)nn12 was read as ELG1 repair inh 9.2%, SW480 rereplic 18.4µM*, KB-V1 cytotox inactive, MCF10A rerep 14.6µM* and KB-3-1 tox inactive.
COc1ccc(CCN2C(=O)c3cccc4cccc(c34)C2=O)cc1OC was read as ELG1 repair inh 6.3%, SW480 rereplic -2.1%, KB-V1 cytotox inactive, MCF10A rerep 7.5% and KB-3-1 tox inactive.
Screening Cc1ccc(SC[C@H](Cc2ccccc2)N2CCN(CC(C)C)CCC2=O)cc1 returned ELG1 repair inh -1.2%, SW480 rereplic 0.2%, KB-V1 cytotox inactive, MCF10A rerep inconclusive and KB-3-1 tox inactive.
CCCCCCn1c(SCC(C)C)nc2c1c(=O)[nH]c(=O)n2C was read as ELG1 repair inh 4.0%, SW480 rereplic 0.0%, KB-V1 cytotox 10.3µM*, MCF10A rerep -0.5% and KB-3-1 tox inconclusive.
Screening O=C(Nc1ccc(F)cc1)C(CCc1ccccc1)N1CCN(c2cccc(C(F)(F)F)n2)CC1 (centres undefined) returned KB-V1 cytotox inactive and KB-3-1 tox inactive.
CCC1=C[C@@H]2CN(C1)Cc1c([nH]c3ccccc13)[C@@](C(=O)OC)(c1cc3c(cc1OC)N(C)[C@@H]1[C@@](O)(C(=O)OC)[C@H](OC(C)=O)[C@]4(CC)C=CCN5CC[C@]31[C@@H]54)C2 was read as SW480 rereplic 1.19µM* and MCF10A rerep 67.1%.
`CS(=O)(=O)N1N=C(c2ccc(Br)cc2)CC1c1ccc2c(c1)OCO2` (centres undefined) gave ELG1 repair inh inconclusive, SW480 rereplic 0.6%, KB-V1 cytotox 16.4µM*, MCF10A rerep 22.1% and KB-3-1 tox inactive.
O=C(NCCN1CCCCC1)c1cccc2c1C(=O)c1ccc(N3CCCC3)cc1S2(=O)=O was read as ELG1 repair inh inconclusive, SW480 rereplic -3.2%, KB-V1 cytotox inactive, MCF10A rerep 2.6% and KB-3-1 tox inactive.
Cc1ccc(S(=O)(=O)c2nnn3c2nc(NCc2cccs2)c2sccc23)cc1C was read as KB-V1 cytotox inactive and KB-3-1 tox inactive.
For O=C1/C(=C/c2ccccc2)CCCc2ccccc21 the results were ELG1 repair inh inconclusive, SW480 rereplic 20.2%, KB-V1 cytotox inactive, MCF10A rerep 2.8% and KB-3-1 tox inactive.
CN(Cc1ccccc1)C(=O)c1oc(=O)c2ccccc2c1-c1ccccc1 was read as ELG1 repair inh -7.0%, SW480 rereplic inconclusive, KB-V1 cytotox 8.2µM*, MCF10A rerep inconclusive and KB-3-1 tox inactive.
Cc1cc2cc(C(c3nnnn3Cc3ccccc3)N3CCc4ccccc43)c(=O)[nH]c2cc1C (centres undefined) was read as ELG1 repair inh inconclusive, SW480 rereplic inconclusive, KB-V1 cytotox 8.2µM*, MCF10A rerep 7.4% and KB-3-1 tox inactive.
`CCN(CC)C(c1ccc(F)cc1)c1nnnn1C1CCCCC1` (centres undefined) gave ELG1 repair inh -6.2%, SW480 rereplic -13.5%, KB-V1 cytotox inactive, MCF10A rerep 1.5% and KB-3-1 tox inactive.
Screening CCOC(=O)c1ccc(NC(=O)c2cccc(S(=O)(=O)N3c4ccccc4CC3C)c2)s1 (centres undefined) returned ELG1 repair inh 20.6µM*, SW480 rereplic inconclusive, KB-V1 cytotox inconclusive, MCF10A rerep 2.5% and KB-3-1 tox inactive.
`COc1ccc(C(=O)c2sc(Nc3ccccc3)nc2C)cc1` gave ELG1 repair inh -4.7%, SW480 rereplic -1.4%, KB-V1 cytotox inactive, MCF10A rerep inconclusive and KB-3-1 tox inactive.
O=[N+]([O-])/C=C/c1cn(Cc2ccc(Cl)cc2)c2ccccc12 was read as ELG1 repair inh -26.9%, SW480 rereplic inconclusive, KB-V1 cytotox inconclusive, MCF10A rerep 5.8µM* and KB-3-1 tox inactive.
